In PubChem BioAssay (NCI):
Compounds without any hit were thinned out: in the full panel of roughly 83,000, 20% have a hit.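 In brief: 96-well plates, 48 h treatment, single concentration, percent growth endpoint.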 Unmarked numbers belong to inactive results. Activity calls are given as the source filed them. How the source made its calls: active means growth percent below 10; inactive means the rest.

How the values were obtained:
Experiment in all cases: NCI-60 one-dose screen, 48 h (100 = growth as untreated, 0 = no growth, -100 = all killed)
Settings in all cases: 10 µM unless noted
[1] = tested on: BT-549 breast
[2] = tested on: MDA-MB-435 melanoma
[3] = tested on: SW-620 colon
[4] = tested on: MCF7 breast
[5] = tested on: HCT-116 colon
[6] = tested on: HCC-2998 colon
[7] = tested on: KM12 colon

Row | SMILES | growth [1] | growth [2] | growth [3] | growth [4] | growth [5] | growth [6] | growth [7]
1 | O=C(/C(=C/c1ccc([N+](=O)[O-])cc1)SCc1ccc(Cl)cc1)c1ccc(F)cc1 | 78.2% | 49.2% | -9.4% (active) | -11.9% (active) | -54.9% (active) | 84.5% | 23.3%
2 | COc1ccc(NC(=O)c2ccc(Nc3ncnc4[nH]c(C)c(C)c34)cc2)cc1 | 99.1% | 108% | 102% | 100% | 106% | 104% | 103%
3 | CCO/C=N/S(=O)(=O)c1cc2c(cc1Cl)NC=NS2(=O)=O | 101% | 97.5% | 94.9% | 96.2% | 103% | 102% | 107%
4 | COc1ccc(N(C)c2nc(Cl)nc3ccn(C)c23)cc1 | -4.36% (active) | -26.4% (active) | 21.9% | 13.6% | -7.01% (active) | 15.8% | 5.77% (active)
5 | C=C1C(=O)O[C@H]2[C@H]1CC/C(COC(=O)c1c[nH]c3ccccc13)=C\CC[C@@]1(C)O[C@@H]21 | -37.2% (active) | -82.9% (active) | -61.4% (active) | -52.7% (active) | -86.1% (active) | -80.9% (active) | -47.4% (active)
6 | Oc1c(CCl)cc(Cl)cc1Cc1cc(Cl)cc(Cc2cc(Cl)cc(CCl)c2O)c1O | 23.9% | 44.1% | 25.5% | 8.55% (active) | 3.12% (active) | 19.5% | 23.2%
7 | C#Cc1cccc(Nc2ncnc3ccc(NC(=O)c4ccccc4)cc23)c1 | 74.6% | 84% | 100% | 72.1% | 76% | 97.7% | 90%
8 | CCCCCCCCCCCCCC1=NCC[N+]1(CCO)Cc1ccccc1 (stereo unspecified) | -50.7% (active) | -91.8% (active) | -78.2% (active) | -84.8% (active) | -90.8% (active) | -75.3% (active) | -85.1% (active)
9 | COc1ccc(/C=C/C(=O)c2ccc(NC(=O)CSc3nnc(-c4ccc(OC)c(OC)c4)n3-c3ccccc3)cc2)cc1 | 55.2% | 45.3% | 10.2% | -8.34% (active) | -85.8% (active) | 94.9% | 61.3%
10 | O=C(O)c1cn(C2CC2)c2cc(N3CCN(Cc4nnc(Nc5ccccc5)o4)CC3)c(F)cc2c1=O | 98.8% | 97.6% | 106% | 97.7% | 91.6% | 103% | 96.7%
11 | CCOCc1nc2ccccc2c(=O)[nH]1 | 106% | 103% | 97.1% | 94.9% | 98% | 105% | 103%
12 | N#CCNc1ccc(C(=O)O)cc1 | 106% | 101% | 103% | 98.9% | 103% | 104% | 105%
13 | C=C1C(=O)O[C@H]2[C@H]1CC/C(C=Nc1c(N)cc(F)cc1Br)=C\CC[C@@]1(C)O[C@@H]21 | 84.8% | 83.2% | 26.5% | 24.4% | 48.2% | 109% | 98.8%
14 | CC(C)C[C@H](C(=O)O)N(C)C(=O)[C@@H]1CCCN1C(=O)[C@H](C)OC(=O)[C@H](CCC(N)=O)NC(=O)[C@@H]1CCC(=O)N1 | 94.2% | 106% | 106% | 85.2% | 99.2% | 108% | 100%
15 | NCCCn1c2c(c3cc(-c4ccn[nH]4)ccc3c1=O)C(=O)c1ccccc1-2 | 77.3% | 63% | 24.6% | 13% | 19.1% | 60.6% | 38.7%
16 | CCOC(=O)/C=C1\SC(=Nc2ccc(C#N)cc2)N(CCN2C(=O)/C(=C/C(=O)OCC)SC2=Nc2ccc(C#N)cc2)C1=O | 32.5% | 72.6% | 9.61% (active) | 24.4% | 4.59% (active) | 20.6% | 23.2%
17 | O=C1NC(SCc2ccc(F)cc2)=N/C1=C/c1cccc(OCc2ccc(Cl)cc2)c1 | 87.2% | 88.5% | 54.1% | 64.1% | -10.9% (active) | 92.1% | 88.9%

Row | SMILES | growth [1] | growth [2] | growth [3] | growth [4] | growth [5] | growth [6] | growth [7]
18 | Cc1cccc(C)c1Nc1nnc(-c2ccc(F)cc2)o1 | 107% | 103% | 98.1% | 96.6% | 101% | 99.4% | 89.2%
19 | CCCNc1nc(C)[nH]c(=O)c1S | 113% | 105% | 121% | 111% | 108% | 112% | 107%
20 | CN(C)[C@@H]1C(=O)C(C(N)=O)=C(O)[C@@]2(O)C(=O)C3=C(O)c4c(O)cc(CN5CCc6ccccc6C5)c(Cl)c4C[C@H]3C[C@@H]12 | -83.3% (active) | -75.7% (active) | -72.4% (active) | -68.8% (active) | -90.5% (active) | -67.1% (active) | -82.9% (active)
21 | Nc1ccccc1NS(=O)(=O)c1ccc(Cl)cc1 | 101% | 90.6% | 99.3% | 94% | 97% | 84.4% | 100%
22 | CN1CCN(C(=O)[C@@]2(C)CC[C@]3(C)CC[C@]4(C)C(=CC[C@@H]5[C@@]6(C)CC[C@H](OC(=O)c7cccnc7)C(C)(C)[C@@H]6CC[C@]54C)[C@@H]3C2)CC1 | 73.8% | 45.4% | -35.5% (active) | 19.1% | 51.7% | 97.3% | 53.2%
23 | O=C(CN1N=C(c2ccc(F)cc2)CCC1=O)Nc1nccs1 | 101% | 102% | 91.6% | 93.8% | 104% | 97.6% | 107%
24 | COc1ccc(NC(=O)c2sc3nc(C)c(C(C)=O)cc3c2N)cc1 | 86.5% | 93.2% | 97% | 95.7% | 88.6% | 103% | 105%
25 | COc1ccc(-c2nnc(N3CCN(C(=O)CN4CCN(c5ccc(OC)cc5)CC4)CC3)nc2-c2ccc(OC)cc2)cc1 | -81.8% (active) | -68.1% (active) | -92.5% (active) | -69.8% (active) | -41.1% (active) | 33.9% | -13.1% (active)
26 | Cc1cc(NC(=O)CNc2nc(Oc3ccc(F)cc3)nc(-c3ccc(F)cc3)n2)ccc1Cl | 100% | 105% | 101% | 94.8% | 82.1% | 102% | 103%
27 | CCOC(=O)C1CCN(S(=O)(=O)/N=C2/NC(=O)NC2=C(Cl)Cl)CC1 | -9.2% (active) | -7.61% (active) | -63.9% (active) | 16.4% | 9.4% (active) | -10.1% (active) | 12.8%
28 | CC(=O)ON1CCCC(P(=O)(OCOC(=O)C(C)(C)C)OCOC(=O)C(C)(C)C)C1=O (stereo unspecified) | -1.15% (active) | 27% | 16.5% | -1.76% (active) | 0.623% (active) | -36.8% (active) | -11.5% (active)
29 | C=C(C)[C@@H]1CC[C@]2(C(=O)O)CC[C@]3(C)[C@H](CC[C@@H]4[C@@]5(C)C[C@@H](CC#Cc6ccc(Cl)cc6)C(=O)C(C)(C)[C@@H]5CC[C@]43C)[C@@H]12 | 46.5% | 46.6% | 41.3% | 36.3% | 22% | 50.3% | 26.3%
30 | COc1ccc(-c2cn(-c3ccc(Cl)cc3)c(=S)[nH]2)cc1OC | 78.6% | 86.1% | 114% | 72.2% | 32.2% | 79.2% | 70.2%
31 | C=C(C)[C@@H]1CC[C@]2(C(=O)NCCCO)CC[C@]3(C)[C@H](CC[C@@H]4[C@@]5(C)CCCNC(C)(C)[C@@H]5CC[C@]43C)[C@@H]12 | 78.5% | 69.9% | 74.9% | 41.5% | 53.7% | 74.3% | 84.5%
32 | FC(F)(F)c1ccc2c(Nc3cccc(C4CC(c5ccccc5)=NN4c4ccc(Cl)cc4)c3)ccnc2c1 (stereo unspecified) | 55.7% | 38% | -17.3% (active) | 11.5% | -3.98% (active) | 66.5% | 15.5%
33 | O=C1NC(c2ccc(F)cc2)N=C2C(c3ccccc3)=NOC12 (stereo unspecified) | 106% | 106% | 106% | 101% | 103% | 101% | 98.8%
